# Screening results (PubChem)
# In the library only some 8.1% were active in any assay of this set; here they are far more common.
# KB-3-1 cytotox – KB-3-1 parental cell cytotoxicity; 400,000 compounds, 1.4% hits; Potency, µM (highest dose often 46.1 µM), usual class: cytotoxic; KB-3-1 viability, CellTiter-Glo ATP luminescence, 72 h; also: % is scaled to controls: 0 for no effect and ±100 for the full control effect; nearly all actives have a fitted effect of over 60% in size
#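 Cytotoxicity measured as CellTiter-Glo luminescence after 72 h at 37 C. Compound titrations were pinned onto drug-naive KB-3-1 parental adenocarcinoma cells grown in DMEM with 10% FBS, and normalized data fitted to concentration-response curves.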
# KB-V1 cytotox – kills drug-selected multidrug resistant KB-V1 cells; KB-V1 MDR cells viability, CellTiter-Glo, 72 h; Potency, µM (titrated, usually from 46.1 µM), most hits filed as cytotoxic; 400,000 compounds, 3.4% hits; also: % is scaled to controls: 0 for no effect and ±100 for the full control effect; nearly all actives have a fitted effect of over 60% in size
#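 Potencies derive from concentration-effect curves fitted to normalized luminescence (CellTiter-Glo) of KB-V1 cells treated for 72 h at 37 degrees C in phenol-red-free DMEM containing 10% FBS.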
# ELG1 repair inh – ELG1-dependent DNA repair inhibition; HEK293T ELG1-luciferase reporter, luminescence, 16 h; DNA damage induced by 5-fluorouridine; Potency, µM (doses to about 46.1 µM), inactives show at the top dose activity change, negative = inhibition, most hits filed as inhibitors; 330,000 compounds, 2.3% hits; AID 504467; also: % is scaled to controls: 0 for no effect and ±100 for the full control effect; nearly all actives have a fitted effect of over 55% in size
#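 Cells (2,000 per well) received 5-fluorouridine plus test compound or DMSO and were incubated 16 hr at 37 °C, 5% CO2. Luciferase activity was read by luminescence 30 min after ONE-Glo addition; signal suppression marked inhibition of damage-induced ELG1 function.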
# MCF10A rereplic – induces DNA re-replication in MCF 10a normal breast cells | 350,000 compounds, 2.9% hits | MCF 10A DNA re-replication, Hoechst nuclear intensity, 48 h | Potency, µM (highest dose often 46.1 µM), for inactives: top-dose activity, positive = re-replication, actives largely listed as activators | AID 624296; also: % of control where 0% means no effect; nearly all actives have a fitted effect of over 50% in size
# SW480 rereplic – inducers of DNA re-replication in SW480 colon cancer cells; SW480 DNA re-replication, Hoechst DNA content imaging, 48 h; 340,000 compounds, 1.8% hits; Potency, µM (series often up to 46.1 µM), inactives show at the top dose re-replication activation, usual class: activators; AID 624297; also: % of control where 0% means no effect; nearly all actives have a fitted effect of over 55% in size
#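 Per well, 250 cells were exposed to pinned compound for 48 hr. Nuclear DNA was visualised with Hoechst (40 min, 37 C) and total object intensity recorded by fluorescence scanning.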
# * marks the source's active call; other numbers are inactive results; i = inactive; ? = inconclusive; · = not tested or not shown; [ ] = dose if it differs, or a comment. Calls follow the shape of the dose curve; as a rule, active = well fitted curve in the direction sought with a large enough effect; inconclusive = small, poorly fitted or top-dose-only effect, or another doubt; inactive = no such curve, though single readings can be large; an effect the other way counts as inactive or inconclusive. Potency is read from the fitted curve at half-maximal effect.
SMILES,KB-3-1 cytotox,KB-V1 cytotox,ELG1 repair inh,MCF10A rereplic,SW480 rereplic
O=C(N/N=C/c1ccc(Cl)cc1)c1cc2c(s1)-c1ccccc1CC2,21µM*,?,-10%,?,?
COn1c2c(c3c4no[n+]([O-])c4ccc31)CCCC2,i,i,6%,24%,-1%
N#CC1=C(N)Oc2cc(Nc3ccccc3)ccc2C1c1ccncc1 (configuration not stated),?,i,-23%,?,16µM*
COc1ccc(-c2cc(C(F)F)n3ncc(C(=O)Nc4cc(OC)ccc4OC)c3n2)cc1,i,i,·,·,·
O=C(Oc1ccccc1/C=C\C(=O)c1cc2ccccc2o1)c1cccc(F)c1,i,?,?,18µM*,?
COc1ccccc1CNC(=O)C1CCC(CNS(=O)(=O)c2ccc3c(c2)CCCC(=O)N3)CC1 (configuration not stated),i,?,·,·,·
CCN(CC)S(=O)(=O)c1ccc(O)c(NC(=O)c2cc(-c3cc(OC)c(OC)c(OC)c3)nc3ccccc23)c1,i,i,16µM*,18µM*,?
CCCCNC(=O)O[C@H]1C[C@@H]2CCN3C(=O)CCC[C@H]([C@H]1CC)[C@H]23,i,i,24%,2%,35%[9.22 µM]
Cc1cc(C)c(S(=O)(=O)N2CCCC(C(=O)NCc3cccnc3)C2)c(C)c1 (configuration not stated),·,·,?,29%,-8%
COc1cc(/C=C/C(=O)OCC(=O)Nc2ccccc2Sc2ccc(Cl)cc2)ccc1O,i,?,?,21µM*,13%
O=C(c1ccccc1)c1cc(Cl)ccc1N1C(=O)C=CC1=O,i,i,?,?,18µM*
COC(=O)c1ccccc1-c1c2ccc(=N)cc-2oc2cc(N)ccc12,1.3µM*,i,10%,-26%,11%
COc1ccccc1C(=O)Nc1ccc2c(c1)nc(CCNC(=O)c1ccco1)n2C,1.6µM*,?,23%,?,5.2µM*
O=C(Nc1cccc2oc(=O)ccc12)c1ccc([N+](=O)[O-])cc1[N+](=O)[O-],?,?,-22%,-1%,16µM*
COC(C(=O)C(O)C(C)O)C1Cc2cc3cc(OC4CC(OC5CC(O)C(O)C(C)O5)C(O)C(C)O4)c(C)c(O)c3c(O)c2C(=O)C1OC1CC(OC2CC(OC3CC(O)C(OC)C(C)O3)C(O)C(C)O2)C(O)C(C)O1 (configuration not stated),0.18µM*,i,·,-10%,-9%
CCOc1cc(/C=C2\CCC/C(=C\c3cc(Cl)c(O)c(OCC)c3)C2=O)cc(Cl)c1O,?,?,6.5µM*,?,?
CCOc1ccccc1NC(=O)CSc1nnnn1-c1ccc(C(=O)OC)cc1,i,i,-27%,13%,0%
O=c1cc(NCCCO)c2ccccc2o1,i,i,7%,201%[0.0737 µM],-18%
Cc1ccc(C(C)C)cc1OCCCCN1CCCC1,i,21µM*,6%,?,12%
CCN1CCc2c(sc(NC(=O)c3ccc(S(=O)(=O)N4CCCC4)cc3)c2C(=O)NC)C1,?,?,6%,18µM*,?
Nc1cccc(-c2cn3cc(C(F)(F)F)cc(Cl)c3n2)c1,i,?,?,19%,0%
Cc1ccc(-c2csc(=S)n2CC(=O)OCC(=O)NC(C)C(C)C)cc1 (configuration not stated),i,16µM*,-7%,?,4%
Brc1ccc(-c2nnc3c4ccccc4nc(N4CCOCC4)n23)cc1,i,2.6µM*,22%,3%,-14%
COc1ccc([C@H]2CC(=O)C=C(c3ccc4cc[nH]c4c3)C2)cc1,?,i,?,29%,7%
Nc1c(Cl)cc(N=Nc2ccccc2)cc1Cl,i,i,·,23µM*,21%
SMILES,KB-3-1 cytotox,KB-V1 cytotox,ELG1 repair inh,MCF10A rereplic,SW480 rereplic
COC(=O)[C@@]1(Cc2ccc(OC)cc2)[C@H]2c3cc(C(=O)N4CCCC4)n(Cc4ccc(C)c(F)c4F)c3C[C@H]2CN1C(=O)c1ccccc1,?,7.3µM*,·,·,·
CCN1CCc2nc3sc(C(=O)N4CCc5ccccc5C4)c(N)c3cc2C1,i,?,8%,18µM*,3%
O=[N+]([O-])c1ccc(/C=N/n2c(CO)nc3ccccc32)s1,?,i,?,14%,3.3µM*
O=c1c2cc(Br)ccc2[nH]c(=S)n1Cc1ccccn1,i,16µM*,14%,-4%,-8%
Cc1ccc(N2C(=O)CS(=O)(=O)C23C(=O)N(Cc2ccc(Cl)cc2)c2ccccc23)cc1C (configuration not stated),i,?,·,·,·
CN(C)CCCN1c2ccccc2CCc2ccccc21,i,?,-12%,·,-2%
Clc1cccc[n+]1CCc1ccccc1,i,i,·,·,·
CCN(CC)C(=O)CSc1nc2cc3c(cc2c(=O)n1CCCC(=O)NCCc1ccc(OC)c(OC)c1)OCO3,i,i,?,-2%,-3%
COc1ccc(CCNC(=O)c2cccnc2)cc1,i,i,8%,16µM*,?
Cc1cc(C)nc(/N=C(\N)Nc2cccc(OCc3ccccc3)c2)n1,?,5.8µM*,21µM*,13µM*,?
COCCNC(=O)Cn1cc(S(=O)(=O)N2CCN(c3ccccc3F)CC2)c2ccccc2c1=O,i,i,6%,-13%,-14%
CC1=C(C(=O)Nc2cccnc2)C(c2ccccc2Cl)n2nc(-c3ccccc3)nc2N1 (configuration not stated),i,i,·,·,·
Cc1ccc(C(=O)Nc2c(C(=O)NCc3ccco3)cnn2-c2ccccc2)cc1,i,i,?,-1%,-4%
COc1ccc(-c2nc(C#N)c(N3CCCCCC3)o2)cc1OC,i,8.2µM*,?,?,4%
CCOc1ccc(C(C(=O)NCC2CCCO2)N(Cc2cccnc2)C(=O)c2snc(C(N)=O)c2N)cc1 (configuration not stated),?,i,13%,-3%,-9%
CCc1cc(C(=O)NNC(=S)Nc2cccc(C)c2)cs1,i,i,?,?,-9%
COc1ccc(CNC(=O)c2ccc3c(=O)n(-c4ccccc4)c(=O)[nH]c3c2)cc1,i,i,1%,-3%,-7%
C(=C\c1ccco1)/C1=NN(c2ccccc2)C(c2ccco2)C1 (configuration not stated),i,?,?,2.1µM*,2.3µM*
Cc1ccc(NS(=O)(=O)c2ccc(-c3cnc(C4CC4)o3)cc2)cc1,18µM*,?,-7%,10µM*,18µM*
COc1ccc(/C=N/Nc2ncc(Br)cn2)c(OC)c1,i,i,?,-5%,-30%
S=c1[nH]nc(C2CCCCC2)n1/N=C/c1ccc(Br)s1,i,i,10%,18µM*,?
Cc1ccccc1CC(=O)NC1CCCCCC1,i,i,14%,8%,0.92µM*
COc1ccc2nc(/C(C#N)=C\c3ccc(Oc4ccc([N+](=O)[O-])cn4)cc3)[nH]c2c1,i,?,-17%,14%,-43%
